Source: PubChem BioAssay (Tox21)
Results filed as inconclusive are left out. Calls of active or inactive are those of the source. Unless noted, calls follow the shape of the dose curve; as a rule, active = well fitted curve in the direction sought with a large enough effect in the repeat runs; inconclusive = weak or mixed curves; inactive = no such curve, though single readings can be large; an effect the other way counts as inactive or inconclusive.

How the values were obtained:
[1] = molecular target: Thyrotropin-releasing hormone receptor (Homo sapiens) (UniProt P34981); assay: qHTS assay to identify small molecule agonists of the thyrotropin-releasing hormone receptor (TRHR) signaling pathway (AID 1346891; calls by dose curve; also: series mostly up to about 58 µM)
Summary of the method: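 Intracellular calcium rise, read as fluorescence every second for 3 min, served as the agonist signal in dye-loaded HEK293 cells expressing TRHR; each compound ran at 15 concentrations in triplicate.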

[2] = Human pregnane X receptor (PXR) small molecule agonists, qHTS cell viability counter screen (AID 1346977); also: nearly all actives have a fitted effect of over 50% in size
Summary of the method: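 PXR-Luc HepG2, 2,000 cells/well, 5% charcoal-stripped FBS; 5hr settle; cpd 24hr, 37C/5% CO2; CellTiter-Fluor at 23hr, read 1hr later (fluorescence).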

[3] = Caspase-3/7 induction in CHO-K1 cells by small molecules, qHTS cell viability counter screen (AID 1346979); also: nearly all actives have a fitted effect of over 35% in size; also: potency is read from the fitted curve at half-maximal effect
Summary of the method: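 Cells (CHO-K1, wild type) are plated at 1,500 per well and incubated 5hr. Test compounds in DMSO are then pinned in, followed by 16hr at 37C and 5% CO2. Viability is read by CellTiter-Fluor fluorescence after 1hr.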

[4] = Caspase-3/7 induction in CHO-K1 cells by small molecules, qHTS assay (AID 1346980); also: nearly all actives have a fitted effect of over 15% in size
Summary of the method: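 Wild-type cells were seeded at 1,500 per well and settled 5 hr at 37 C, 5% CO2, then exposed to DMSO-dissolved compounds for 17 hr. Caspase-Glo 3/7 reagent was added, and luminescence was read after 30min at room temperature.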

[5] = Caspase-3/7 induction in HepG2 cells by small molecules, qHTS cell viability counter screen (AID 1346981); also: series mostly up to about 92 µM; nearly all actives have a fitted effect of over 30% in size
Summary of the method: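 In this quantitative HTS counter screen, compounds delivered in DMSO were left on unmodified HepG2 cells for 16 hr at 37 C. Viability was then determined fluorometrically with CellTiter-Fluor, in parallel with caspase-3/7 induction in the same wells.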

[6] = molecular target: Nuclear receptor subfamily 1 group I member 2 (Homo sapiens) (UniProt O75469); assay: Human pregnane X receptor (PXR) small molecule agonists, qHTS assay (AID 1346982); also: nearly all actives have a fitted effect of over 35% in size; also: potency is read from the fitted curve at half-maximal effect
Summary of the method: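 Reporter HepG2 cells expressing PXR-Luc are cultured in charcoal-stripped FBS (5%), treated with compounds for 24 hr at 37 C, and assayed by ONE-Glo luminescence after 30 min at room temperature.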

[7] = molecular target: Cytochrome P450 2D6 (Homo sapiens) (UniProt P10635); assay: Cytochrome P450 Family 2 Subfamily D Member 6 (CYP2D6) small molecule antagonists: luciferase reporter qHTS assay (AID 1671196); also: nearly all actives have a fitted effect of over 50% in size; also: potency is read from the fitted curve at half-maximal effect
Summary of the method: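 Test chemicals meet CYP2D6 plus proluciferin substrate (10 min, RT); NADPH regenerating solution then drives turnover for 1 h. Detection reagent halts the reaction; luminescence measured after 20 min.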

[8] = molecular target: Cytochrome P450 2C19 (Homo sapiens) (UniProt P33261); assay: Cytochrome P450 Family 2 Subfamily C Member 19 (CYP2C19) small molecule antagonists: luciferase reporter qHTS assay (AID 1671197); also: nearly all actives have a fitted effect of over 65% in size; also: potency is read from the fitted curve at half-maximal effect
Summary of the method: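 Light output is proportional to CYP2C19 activity: proluciferin substrate is converted to luciferin, then detected by a luciferin detection reagent that also stops the 1 h, 37C NADPH-driven reaction. Ketoconazole serves as positive control.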

[9] = molecular target: Cytochrome P450 2C9 (Homo sapiens) (UniProt P11712); assay: Cytochrome P450 Family 2 Subfamily C Member 9 (CYP2C9) small molecule antagonists: luciferase reporter qHTS assay (AID 1671198); also: nearly all actives have a fitted effect of over 50% in size; also: potency is read from the fitted curve at half-maximal effect
Summary of the method: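 CYP2C9 activity was measured with a P450-Glo proluciferin substrate. Enzyme–substrate mix was held with compound for 10 min at room temperature, then NADPH regeneration solution was added for 1 h at 37C. Luciferin product was read as luminescence.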

[10] = molecular target: Cytochrome P450 1A2 (Homo sapiens) (UniProt P05177); assay: Cytochrome P450 Family 1 Subfamily A Member 2 (CYP1A2) small molecule antagonists: luciferase reporter qHTS assay (AID 1671199); also: nearly all actives have a fitted effect of over 50% in size; also: potency is read from the fitted curve at half-maximal effect
Summary of the method: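 Steps: enzyme-substrate mix dispensed; test compounds and furafylline control pinned in; 10 min room temperature; NADPH regeneration solution added, 1 h; reaction stopped with luciferin detection reagent; luminescence read after 20 min.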

[11] = molecular target: Voltage-gated inwardly rectifying potassium channel KCNH2 (Homo sapiens) (UniProt Q12809); assay: Human Ether-a-go-go-Related Gene (hERG) channel small molecule antagonists: fluorescence cell-based qHTS assay (AID 1671200); also: nearly all actives have a fitted effect of over 50% in size; also: potency is read from the fitted curve at half-maximal effect
Summary of the method: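 Channel function was assessed by thallium flux. Cells seeded the previous day and kept at 37 C took up FluxOR II dye over 1 h in the dark at room temperature, then sat another 10 min before stimulation.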

[12] = molecular target: Cytochrome P450 3A4 (Homo sapiens) (UniProt P08684); assay: Cytochrome P450 Family 3 Subfamily A Member 4 (CYP3A4) small molecule antagonists: luciferase reporter qHTS assay (AID 1671201); also: nearly all actives have a fitted effect of over 50% in size; also: potency is read from the fitted curve at half-maximal effect
Summary of the method: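 Compounds in DMSO were pin-transferred onto CYP3A4 enzyme-substrate mix and held 10 min at room temperature. NADPH regenerating solution started the reaction for 1 h; luciferin detection reagent stopped it, and luminescence was read after 20 min.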

[13] = Caspase-3/7 induction in HepG2 cells by small molecules, qHTS assay (AID 1346978); also: nearly all actives have a fitted effect of over 15% in size
Summary of the method: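 Wild-type HepG2 cells (2,000/well) were settled 5 h at 37 C, 5% CO2, then exposed to compounds in DMSO for 17 h. Caspase-3/7 activity was read by luminescence 30 min after adding Caspase-Glo 3/7 reagent at room temperature.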

[14] = molecular target: Nuclear receptor subfamily 1 group I member 2 (Rattus norvegicus) (UniProt Q9R1A7); assay: Rat pregnane X receptor (rPXR) activation by small molecules, qHTS assay (AID 1346983); details: rPXR luciferase reporter cells, One-Glo luminescence, 24 h; max activation: active compounds read high; also: nearly all actives have a fitted effect of over 20% in size
Summary of the method: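 Cell-based rPXR luciferase reporter assay, 2,000 cells per well, rested 5hr at 37 C before compound addition in DMSO, then 24 hr at 37 C. One-Glo reagent was added and luminescence read after 30 min at room temperature.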

[15] = molecular target: Nuclear receptor subfamily 1 group I member 2 (Homo sapiens) (UniProt O75469); assay: Human pregnane X receptor (PXR) activation by small molecules, qHTS assay (AID 1346985); also: nearly all actives have a fitted effect of over 40% in size
Summary of the method: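 DPX-2 cells (HepG2 co-transfected with a PXR response element and a CYP3A4-promoter luciferase construct) were seeded at 2,000 per well, rested 5 hr at 37C, then exposed to DMSO-dissolved compounds for 24 hr. Activation was read as luciferase luminescence.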

[16] = molecular target: Nuclear receptor subfamily 1 group I member 2 (Homo sapiens) (UniProt O75469); assay: CYP3A4 induction through human pregnane X receptor (PXR) by small molecules, qHTS assay (AID 1346984); also: nearly all actives have a fitted effect of over 40% in size
Summary of the method: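 Induction measured in HepG2-based DPX-2 cells co-expressing human PXR and a CYP3A4 promoter-driven luciferase. After a 24-hour compound exposure, cells received CYP3A4 luciferin substrate at 3uM final for 3 hours, and light output was then recorded.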
% is scaled to controls: 0 for no effect and ±100 for the full control effect.

Chain of Nuclear receptor subfamily 1 group I member 2 (Homo sapiens) (O75469 whole entry, looked up): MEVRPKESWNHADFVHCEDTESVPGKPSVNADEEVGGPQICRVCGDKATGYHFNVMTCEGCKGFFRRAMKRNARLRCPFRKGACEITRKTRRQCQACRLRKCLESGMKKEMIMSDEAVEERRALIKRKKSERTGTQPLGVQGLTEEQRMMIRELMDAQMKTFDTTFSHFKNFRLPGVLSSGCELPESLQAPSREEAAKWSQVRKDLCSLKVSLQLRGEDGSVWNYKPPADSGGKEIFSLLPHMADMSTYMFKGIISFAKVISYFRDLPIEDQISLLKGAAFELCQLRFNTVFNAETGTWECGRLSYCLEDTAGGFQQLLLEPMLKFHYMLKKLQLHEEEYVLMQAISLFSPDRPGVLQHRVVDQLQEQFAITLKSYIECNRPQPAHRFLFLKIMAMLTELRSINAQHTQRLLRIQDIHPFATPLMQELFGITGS
Chain of Cytochrome P450 2C9 (Homo sapiens) (P11712 whole entry, looked up): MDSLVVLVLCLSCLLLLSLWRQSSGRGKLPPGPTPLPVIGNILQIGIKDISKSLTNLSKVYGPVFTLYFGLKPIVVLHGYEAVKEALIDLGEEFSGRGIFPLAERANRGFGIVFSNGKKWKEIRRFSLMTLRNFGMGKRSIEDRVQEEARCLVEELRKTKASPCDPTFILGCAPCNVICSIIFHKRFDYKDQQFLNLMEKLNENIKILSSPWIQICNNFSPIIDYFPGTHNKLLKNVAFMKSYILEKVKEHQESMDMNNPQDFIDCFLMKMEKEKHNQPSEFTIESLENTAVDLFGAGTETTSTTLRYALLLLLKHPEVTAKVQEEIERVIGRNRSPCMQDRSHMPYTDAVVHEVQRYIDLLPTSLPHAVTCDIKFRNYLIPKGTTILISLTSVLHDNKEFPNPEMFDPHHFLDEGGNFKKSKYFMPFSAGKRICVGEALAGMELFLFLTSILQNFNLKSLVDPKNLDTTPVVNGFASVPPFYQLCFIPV
Chain of Thyrotropin-releasing hormone receptor (Homo sapiens) (P34981 whole entry, looked up): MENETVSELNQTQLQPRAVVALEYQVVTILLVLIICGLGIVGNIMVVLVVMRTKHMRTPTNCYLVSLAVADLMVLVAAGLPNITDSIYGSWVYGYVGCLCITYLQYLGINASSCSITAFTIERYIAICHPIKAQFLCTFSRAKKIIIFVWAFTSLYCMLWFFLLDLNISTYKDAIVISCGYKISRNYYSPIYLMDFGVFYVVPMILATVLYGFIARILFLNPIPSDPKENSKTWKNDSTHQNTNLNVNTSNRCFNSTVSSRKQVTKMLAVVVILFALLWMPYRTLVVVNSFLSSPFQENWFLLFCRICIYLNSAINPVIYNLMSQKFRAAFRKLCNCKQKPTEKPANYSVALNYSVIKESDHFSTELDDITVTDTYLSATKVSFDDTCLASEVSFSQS
Chain of Cytochrome P450 1A2 (Homo sapiens) (P05177 whole entry, looked up): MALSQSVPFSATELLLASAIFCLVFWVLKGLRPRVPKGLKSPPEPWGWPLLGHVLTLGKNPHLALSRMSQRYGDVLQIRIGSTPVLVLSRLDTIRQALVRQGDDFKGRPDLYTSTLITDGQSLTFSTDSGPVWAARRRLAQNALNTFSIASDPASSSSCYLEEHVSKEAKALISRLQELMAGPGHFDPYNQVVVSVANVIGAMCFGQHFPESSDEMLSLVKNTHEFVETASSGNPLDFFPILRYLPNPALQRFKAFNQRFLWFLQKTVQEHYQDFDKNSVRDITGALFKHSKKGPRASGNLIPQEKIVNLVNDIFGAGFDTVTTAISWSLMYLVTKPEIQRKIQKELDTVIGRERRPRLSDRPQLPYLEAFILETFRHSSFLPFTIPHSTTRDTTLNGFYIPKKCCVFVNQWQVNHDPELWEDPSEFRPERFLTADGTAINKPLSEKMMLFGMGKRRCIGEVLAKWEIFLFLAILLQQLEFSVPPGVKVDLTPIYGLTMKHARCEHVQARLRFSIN
Chain of Cytochrome P450 3A4 (Homo sapiens) (P08684 whole entry, looked up): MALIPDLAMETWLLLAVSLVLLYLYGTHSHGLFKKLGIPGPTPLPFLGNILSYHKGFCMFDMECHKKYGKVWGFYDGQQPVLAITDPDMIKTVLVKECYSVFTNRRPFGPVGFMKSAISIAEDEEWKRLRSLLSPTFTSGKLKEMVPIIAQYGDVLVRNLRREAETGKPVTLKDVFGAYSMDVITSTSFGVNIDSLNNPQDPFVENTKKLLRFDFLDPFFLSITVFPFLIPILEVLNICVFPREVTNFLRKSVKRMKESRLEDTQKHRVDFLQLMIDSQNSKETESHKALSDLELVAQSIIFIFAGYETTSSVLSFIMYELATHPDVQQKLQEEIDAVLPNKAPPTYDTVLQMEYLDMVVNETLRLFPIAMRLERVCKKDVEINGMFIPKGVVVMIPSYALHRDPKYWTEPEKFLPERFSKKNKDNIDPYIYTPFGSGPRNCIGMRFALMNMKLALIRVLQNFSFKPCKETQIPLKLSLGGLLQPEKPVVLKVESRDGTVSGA
Chain of Cytochrome P450 2D6 (Homo sapiens) (P10635 whole entry, looked up): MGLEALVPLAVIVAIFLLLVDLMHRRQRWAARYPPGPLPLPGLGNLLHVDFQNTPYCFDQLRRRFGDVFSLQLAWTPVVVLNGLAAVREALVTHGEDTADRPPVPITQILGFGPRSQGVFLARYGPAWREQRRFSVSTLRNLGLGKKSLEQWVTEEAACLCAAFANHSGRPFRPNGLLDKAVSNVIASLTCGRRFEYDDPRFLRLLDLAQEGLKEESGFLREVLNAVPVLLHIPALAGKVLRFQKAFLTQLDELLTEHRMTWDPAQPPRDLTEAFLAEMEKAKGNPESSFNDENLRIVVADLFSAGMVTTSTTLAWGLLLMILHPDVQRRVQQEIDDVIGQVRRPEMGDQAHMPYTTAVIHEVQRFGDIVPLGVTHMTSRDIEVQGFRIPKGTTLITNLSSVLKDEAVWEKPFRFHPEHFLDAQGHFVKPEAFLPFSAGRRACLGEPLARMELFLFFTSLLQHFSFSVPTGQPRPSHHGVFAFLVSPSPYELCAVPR
Chain of Voltage-gated inwardly rectifying potassium channel KCNH2 (Homo sapiens) (Q12809 whole entry, looked up): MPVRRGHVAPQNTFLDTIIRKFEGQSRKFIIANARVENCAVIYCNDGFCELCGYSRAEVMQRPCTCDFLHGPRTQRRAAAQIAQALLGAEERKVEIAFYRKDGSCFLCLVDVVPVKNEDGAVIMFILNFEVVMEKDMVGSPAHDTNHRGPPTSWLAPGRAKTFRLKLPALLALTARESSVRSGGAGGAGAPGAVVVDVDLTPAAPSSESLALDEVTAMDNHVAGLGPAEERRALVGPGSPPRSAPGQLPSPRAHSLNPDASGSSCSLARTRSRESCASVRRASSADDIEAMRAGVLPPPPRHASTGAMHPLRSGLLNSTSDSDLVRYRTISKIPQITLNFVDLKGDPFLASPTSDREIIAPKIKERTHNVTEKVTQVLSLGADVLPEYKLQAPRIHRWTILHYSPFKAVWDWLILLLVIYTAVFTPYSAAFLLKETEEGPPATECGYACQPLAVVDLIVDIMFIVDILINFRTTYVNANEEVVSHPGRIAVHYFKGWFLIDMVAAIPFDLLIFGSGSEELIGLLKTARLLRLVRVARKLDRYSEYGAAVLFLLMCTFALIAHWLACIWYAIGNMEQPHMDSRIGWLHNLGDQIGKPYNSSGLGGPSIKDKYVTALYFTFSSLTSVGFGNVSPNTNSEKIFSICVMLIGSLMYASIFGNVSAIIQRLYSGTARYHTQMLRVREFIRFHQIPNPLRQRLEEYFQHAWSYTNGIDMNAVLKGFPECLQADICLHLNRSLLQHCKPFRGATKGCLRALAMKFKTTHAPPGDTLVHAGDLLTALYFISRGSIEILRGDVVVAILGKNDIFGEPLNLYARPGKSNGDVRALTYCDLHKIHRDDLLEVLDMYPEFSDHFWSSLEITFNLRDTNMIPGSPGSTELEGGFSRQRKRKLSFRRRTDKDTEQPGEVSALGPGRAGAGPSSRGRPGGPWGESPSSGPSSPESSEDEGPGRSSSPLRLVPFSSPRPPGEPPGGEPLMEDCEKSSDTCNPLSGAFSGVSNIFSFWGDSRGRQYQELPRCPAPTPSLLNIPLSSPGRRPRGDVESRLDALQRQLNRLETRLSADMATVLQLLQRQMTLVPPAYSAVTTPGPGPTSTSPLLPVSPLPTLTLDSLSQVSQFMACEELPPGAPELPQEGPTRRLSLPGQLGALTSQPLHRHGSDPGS
Chain of Cytochrome P450 2C19 (Homo sapiens) (P33261 whole entry, looked up): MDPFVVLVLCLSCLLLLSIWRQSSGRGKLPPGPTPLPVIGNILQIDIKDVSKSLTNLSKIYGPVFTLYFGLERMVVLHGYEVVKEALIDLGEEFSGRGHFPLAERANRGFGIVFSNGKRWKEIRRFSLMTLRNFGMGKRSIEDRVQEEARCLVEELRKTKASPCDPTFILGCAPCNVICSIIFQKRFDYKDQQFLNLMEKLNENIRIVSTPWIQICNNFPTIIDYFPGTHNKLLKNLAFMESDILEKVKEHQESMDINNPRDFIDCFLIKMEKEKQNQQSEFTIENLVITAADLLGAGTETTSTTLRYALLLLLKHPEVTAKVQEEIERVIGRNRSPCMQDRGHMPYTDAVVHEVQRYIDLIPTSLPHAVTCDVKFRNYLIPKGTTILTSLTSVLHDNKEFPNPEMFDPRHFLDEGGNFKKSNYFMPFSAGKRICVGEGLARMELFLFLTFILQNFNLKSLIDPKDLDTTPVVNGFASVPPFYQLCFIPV
Chain of Nuclear receptor subfamily 1 group I member 2 (Rattus norvegicus) (Q9R1A7 whole entry, looked up): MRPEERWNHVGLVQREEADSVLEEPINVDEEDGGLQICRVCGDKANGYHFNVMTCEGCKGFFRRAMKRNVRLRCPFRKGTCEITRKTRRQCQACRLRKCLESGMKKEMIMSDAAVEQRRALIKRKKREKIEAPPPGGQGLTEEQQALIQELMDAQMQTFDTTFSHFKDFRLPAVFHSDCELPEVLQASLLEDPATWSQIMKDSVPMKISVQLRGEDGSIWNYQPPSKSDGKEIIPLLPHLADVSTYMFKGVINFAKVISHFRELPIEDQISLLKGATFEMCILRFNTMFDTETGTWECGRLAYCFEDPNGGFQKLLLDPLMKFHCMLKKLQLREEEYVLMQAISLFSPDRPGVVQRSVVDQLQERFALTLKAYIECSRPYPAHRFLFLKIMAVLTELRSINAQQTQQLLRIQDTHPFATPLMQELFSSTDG

O=Cc1ccc(Cl)c([N+](=O)[O-])c1
active: Potency [3] 68.6 µM | Potency [7] 35.6 µM | Potency [8] 22.4 µM | Potency [9] 71 µM | Potency [10] 22.4 µM | Potency [12] 71 µM
inactive: outcome [1] | Potency [2] | Potency [4] | Potency [5] | Potency [6] | Potency [11]

CCCOC(C)=O
inactive: outcome [1] | Potency [2] | Potency [3] | Potency [4] | Potency [5] | Potency [6] | Potency [7] | Potency [8] | Potency [9] | Potency [10] | Potency [11] | Potency [12]

O=C(NC1CCN(CCc2c[nH]c3ccccc23)CC1)c1ccccc1
inactive: outcome [1] | Potency [13] | Potency [3] | Potency [4] | Potency [5] | Potency [6] | max activation [14] -9.19% | Potency [15] | Potency [8] | Potency [9] | Potency [10]
active: Potency [7] 1.95 µM | Potency [11] 4.77 µM

Cc1ccccc1CCO
inactive: outcome [1] | Potency [2] | Potency [3] | Potency [4] | Potency [5] | Potency [6] | Potency [7] | Potency [8] | Potency [9] | Potency [10] | Potency [11] | Potency [12]

C[C@@H](O)[C@H]1C(=O)N2C(C(=O)O)=C(S[C@@H]3CN[C@H](CNS(N)(=O)=O)C3)[C@H](C)[C@H]12
inactive: outcome [1] | Potency [13] | Potency [3] | Potency [4] | Potency [5] | max activation [14] -2.11% | Potency [16] | Potency [15] | Potency [7]
active: Potency [6] 18.8 µM | Potency [8] 9.77 µM | Potency [9] 15.5 µM | Potency [12] 3.89 µM

O=C(Cl)c1cc(Cl)cc(Cl)c1
inactive: outcome [1] | Potency [2] | Potency [3] | Potency [4] | Potency [5] | Potency [6] | Potency [7] | Potency [8] | Potency [9] | Potency [10] | Potency [11] | Potency [12]

CC(C)CCCCCOC(=O)CS
inactive: outcome [1] | Potency [2] | Potency [3] | Potency [4] | Potency [5] | Potency [8] | Potency [10] | Potency [11]
active: Potency [7] 25.2 µM | Potency [9] 71 µM

CC1=C(C)C(=O)C(CCCCC#CCCCC#CCO)=C(C)C1=O
active: Potency [3] 29.8 µM | Potency [6] 26.6 µM | Potency [7] 15.5 µM | Potency [8] 11 µM | Potency [9] 6.92 µM | Potency [10] 4.9 µM
inactive: outcome [1] | Potency [2] | Potency [4] | Potency [5]

COc1ccc(/C=C/c2cc(OC)cc(=O)o2)cc1
inactive: outcome [1] | Potency [2] | Potency [3] | Potency [4] | Potency [5] | Potency [7] | Potency [9] | Potency [11] | Potency [12]
active: Potency [6] 8.84 µM | Potency [8] 4.09 µM | Potency [10] 9.15 µM

CCC(=O)O[C@@H]1C[C@H]2CC[C@]1(C)C2(C)C
inactive: outcome [1] | Potency [2] | Potency [3] | Potency [4] | Potency [5] | Potency [6] | Potency [7] | Potency [8] | Potency [9] | Potency [10] | Potency [11] | Potency [12]

CCCCCCCCCCCCCCCCC(=O)O
inactive: outcome [1] | Potency [13] | Potency [3] | Potency [4] | Potency [5] | Potency [6] | Potency [7] | Potency [8] | Potency [9] | Potency [10] | Potency [11] | Potency [12]

c1ccc(CCNc2nc(-c3ccccc3)cs2)cc1
active: Potency [6] 3.76 µM | Potency [7] 17.4 µM | Potency [8] 2.75 µM | Potency [9] 6.92 µM | Potency [10] 2.29 µM
inactive: outcome [1] | Potency [13] | Potency [3] | Potency [4] | Potency [5] | Potency [11]

COc1ccnc2c1CCCCC2S(=O)c1nc2ccccc2[nH]1 (stereo not drawn)
active: Potency [6] 29.8 µM | Potency [7] 0.436 µM | Potency [8] 8.71 µM | Potency [9] 12.3 µM | Potency [10] 13.8 µM
inactive: outcome [1] | Potency [2] | Potency [3] | Potency [4] | Potency [5] | Potency [11]

CC(C)(C)NCC(O)COc1ccc(NC(=O)NC2CCCCC2)cc1 (stereo not drawn)
inactive: outcome [1] | Potency [13] | Potency [3] | Potency [4] | Potency [5] | Potency [6] | max activation [14] 0.0743% | Potency [16] | Potency [7] | Potency [8] | Potency [9] | Potency [10] | Potency [11] | Potency [12]

CCOc1ccccc1O
inactive: outcome [1] | Potency [13] | Potency [3] | Potency [4] | Potency [5] | Potency [6] | Potency [7] | Potency [8] | Potency [9] | Potency [10] | Potency [11] | Potency [12]

Cc1c(N=C=O)cccc1N=C=O
active: Potency [8] 72.4 µM
inactive: outcome [1] | Potency [2] | Potency [3] | Potency [4] | Potency [5] | Potency [6] | Potency [7] | Potency [11]

CCCC(=O)OCc1ccccc1
inactive: outcome [1] | Potency [2] | Potency [3] | Potency [4] | Potency [5] | Potency [6] | Potency [7] | Potency [8] | Potency [9] | Potency [10] | Potency [12]

CC(=O)Nc1cccc(N)c1
active: Potency [8] 57.2 µM
inactive: outcome [1] | Potency [2] | Potency [3] | Potency [4] | Potency [5] | Potency [6]

COc1ccc(C(=O)c2ccc(C)cc2)c(O)c1
inactive: outcome [1] | Potency [2] | Potency [3] | Potency [4] | Potency [5] | max activation [14] -1.42% | Potency [16] | Potency [12]
active: Potency [6] 11 µM | Potency [7] 40.4 µM | Potency [8] 5.08 µM | Potency [9] 22.7 µM | Potency [10] 20.2 µM
